Experiment: binders of probe aFST on microarray, primary screen, stem cell growth factor project, biochemical, small-molecule microarray, fluorescence 635/667 (AID 1086);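 also: score merges 667 nm fluorescence with signal-to-noise of each printed compound spot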
Conditions: higher = more signal

Compound | composite z-score
COC(=O)[C@@]1(Cc2ccc(OC)cc2)[C@H]2c3cc(C(=O)N(C)C)n(Cc4cc(C)n(C)n4)c3C[C@H]2CN1C(=O)c1ccccc1 | 0.732
O=C(NCc1ccccc1)[C@]1(Cc2ccccc2)N=C(c2ccc(OCCCO)cc2)O[C@@H]1c1ccccc1 | 0.662
[N-]=[N+]=NCc1ccccc1[C@H]1OC(c2ccc(OCCCO)cc2)=N[C@@]1(Cc1ccccc1N=[N+]=[N-])C(=O)N1CCCCC1 | 1.41
COCCOC(=O)N1C(=O)[C@@]2(c3ccccc31)[C@H](c1ccc(OCCO)cc1)N1[C@H](c3ccccc3)[C@H](c3ccccc3)OC(=O)[C@H]1[C@@H]2C(=O)NC[C@H](O)c1ccccc1 | 0.576
COc1ccc(C(=O)Nc2ccc3c(c2)[C@]2(O[C@@H](CCO)[C@H]([Si](C)(C)c4ccc(OC)cc4)[C@H]2C)C(=O)N3Cc2ccccc2)cc1 | -0.0897
CN(C)C(=O)[C@]1(Cc2ccccc2N=[N+]=[N-])N=C(c2ccc(OCCCO)cc2)O[C@@H]1c1ccccc1CN=[N+]=[N-] | 0.745
COCCOC(=O)N1C(=O)[C@@]2(c3cc(C#Cc4ccc(OC)cc4)ccc31)[C@H](C(=O)N1CCc3cc(OC)c(OC)cc3C1)[C@H]1C(=O)O[C@H](c3ccccc3)[C@H](c3ccccc3)N1[C@@H]2c1ccc(O)cc1 | -0.0689
COc1ccc(C#Cc2ccc3c(c2)[C@]2(C(=O)N3)[C@H](C(N)=O)[C@H]3C(=O)O[C@H](c4ccccc4)[C@H](c4ccccc4)N3[C@@H]2c2ccc(O)cc2)cc1 | 0.722
COc1ccc([Si](C)(C)[C@@H]2[C@@H](CCO)O[C@]3(C(=O)N(Cc4ccccc4)c4ccc(N5C(=O)COc6ccccc65)cc43)[C@H]2C)cc1 | 0.17
CC(C)(C)OC(=O)CC[C@@]1(C(=O)N2CCCCC2)N=C(c2ccc(OCCCO)cc2)O[C@@H]1c1ccccc1CN=[N+]=[N-] | 1.63
CC(C)C(CO)N1C(=O)[C@@H]2[C@H]3C(=O)OCC=C[C@H]3OC23C=CCN(CCN2CCOCC2)C(=O)[C@@H]13 (stereo partly specified) | -0.525
CN1C(=O)C2C=CC(C(O)c3cccc4ccccc34)N(NC(=O)OC(C)(C)C)C2C1=O (stereo unspecified) | 1.4
COCCOC(=O)N1C(=O)[C@@]2(c3cc(C#Cc4ccc(OC)cc4)ccc31)[C@H](C(=O)N1CCc3cc(OC)c(OC)cc3C1)[C@H]1C(=O)O[C@H](c3ccccc3)[C@H](c3ccccc3)N1[C@@H]2c1ccc(OCCO)cc1 | 0.0478
CCOC(=O)C1=CC[C@@H](c2ccccc2)N(S(=O)(=O)c2ccc(C)cc2)[C@H]1C=C(C)C | 1.58
C[N+](C)(C)CCCC[C@@H]1NC(=O)[C@H]2C[C@@H](C(=O)NCCCCCCN)[C@@H](c3cccc(OCCO)c3)N2C1=O | 0.592
COC(=O)C(CC#Cc1ccc2c(c1)[C@]1(C(=O)N2)[C@H](c2ccc(O)cc2)N2[C@H](c3ccccc3)[C@H](c3ccccc3)OC(=O)[C@H]2[C@@H]1C(N)=O)C(=O)OC | -0.611
CCOc1cc(C(O)C2C=CC3C(=O)NC(=O)C3N2Nc2ccccn2)ccc1O (stereo unspecified) | 0.0771
C[N+](C)(C)CCCCCCNC(=O)[C@@H]1C[C@@H]2C(=O)NCC(=O)N2[C@@H]1c1cccc(OCCO)c1 | -0.0422
O=C1c2ccccc2C(=O)C2CC([C@H]3Oc4ccccc4S(=O)(=O)N4CCC[C@@H]34)=CCC12 (stereo partly specified) | -0.0883
CCCc1cc2c(n1Cc1ccc(OC)cc1)C(C)C1CN(C(=O)c3ccccc3)C(C)(C(=O)OC)C21 (stereo unspecified) | 1.14
CC(=O)NCCCC[C@@H]1NC(=O)[C@@H]2C[C@H](C(=O)NCCCC[N+](C)(C)C)[C@H](c3cccc(OCCO)c3)N2C1=O | -0.204
[N-]=[N+]=Nc1ccccc1[C@@H]1OC(c2ccc(OCCCO)cc2)=N[C@]1(CCS(=O)(=O)c1ccccc1)C(=O)NCc1ccccc1 | 1.8
CN(C)CCCC[C@@H]1NC(=O)[C@H]2C[C@@H](C(=O)NCCCCCCNC(=O)CS)[C@@H](c3ccc(O)cc3)N2C1=O | -0.337
COC(=O)[C@@]1(Cc2ccc(OC)cc2)[C@H]2c3cc(C(=O)N4CCCC4)n(Cc4ccc(C)o4)c3C[C@H]2CN1C(=O)c1ccccc1 | 1.05
O=C1N(Cc2ccccc2)c2ccccc2[C@H]2OC(c3ccc(OCCCO)cc3)=N[C@@]12CCS(=O)(=O)c1ccccc1 | 0.574
COCCCNC(=O)[C@]1(Cc2ccccc2)N=C(c2ccc(OCCCO)cc2)O[C@@H]1c1ccccc1N=[N+]=[N-] | 1.47
